Reference: PubChem BioAssay (EPA / NIEHS)
Active and inactive are the calls of the source. Rule for the calls: active = hit-call score of the fitted dose curve at least 0.9, where 1 is the maximum; inactive = score below 0.9.

Molecular target: Nuclear respiratory factor 1 (Homo sapiens) (UniProt Q16656)
Assay: ATG_NRF1_CIS: Attagene CIS-FACTORIAL HepG2 Assay for human Nuclear Respiratory Factor 1 (NRF1) Orphan Gene (AID 2282987)
Details: HepG2 NRF1 cis-element reporter, Attagene multiplex; actives raise or lower the signal
Outline: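 Cells (HepG2, transient MRTU transfection) are exposed to compound for 24 h, then RNA isolated and reporter mRNA amplified and fluorescently labelled. Fragments are separated by capillary electrophoresis; signal change is fitted bidirectionally relative to DMSO.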

Sequence of Nuclear respiratory factor 1 (Homo sapiens) (Q16656 whole entry, looked up): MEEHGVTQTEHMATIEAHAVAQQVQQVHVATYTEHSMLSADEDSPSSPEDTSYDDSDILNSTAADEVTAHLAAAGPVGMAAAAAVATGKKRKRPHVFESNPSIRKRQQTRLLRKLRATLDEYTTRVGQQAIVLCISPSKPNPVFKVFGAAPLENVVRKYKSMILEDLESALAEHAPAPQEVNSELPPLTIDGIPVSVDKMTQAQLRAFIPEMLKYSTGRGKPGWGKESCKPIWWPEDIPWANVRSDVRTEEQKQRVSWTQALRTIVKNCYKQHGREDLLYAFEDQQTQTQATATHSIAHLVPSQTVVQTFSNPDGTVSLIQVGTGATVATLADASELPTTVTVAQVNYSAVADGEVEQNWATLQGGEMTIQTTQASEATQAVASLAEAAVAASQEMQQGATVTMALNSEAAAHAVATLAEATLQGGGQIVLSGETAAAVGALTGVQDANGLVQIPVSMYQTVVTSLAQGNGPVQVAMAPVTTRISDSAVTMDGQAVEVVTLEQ

Row | Compound | outcome | AC50
1 | CC(C)Nc1nc(N)nc(Cl)n1 | inactive | –
2 | C=Cc1ccc(C)cc1 | inactive | –
3 | CCOc1ccc(NC(=O)CC(C)O)cc1 (configuration not stated) | inactive | –
4 | Cc1ccc(OC(=O)c2ccccc2O)cc1 | inactive | –
5 | COC(=O)c1ccc([N+](=O)[O-])cc1 | inactive | –
6 | CC(=O)C1(C)CC2=C(CCCC2(C)C)CC1C (configuration not stated) | inactive | –
7 | C=C(C)CNCC | inactive | –
8 | CCCC(O)C(O)CO (configuration not stated) | inactive | –
9 | CN1C(=O)c2ccccc2C1=O | inactive | –
10 | C=C(C)C(=O)OCCOCCOCCOCCOC(=O)C(=C)C | inactive | –
11 | CC(=O)Nc1ccc(C(=O)CCl)cc1 | inactive | –
12 | OC[C@H]1O[C@@H]2O[C@H]3[C@H](O)[C@@H](O)[C@@H](O[C@H]4[C@H](O)[C@@H](O)[C@@H](O[C@H]5[C@H](O)[C@@H](O)[C@@H](O[C@H]6[C@H](O)[C@@H](O)[C@@H](O[C@H]7[C@H](O)[C@@H](O)[C@@H](O[C@H]8[C@H](O)[C@@H](O)[C@@H](O[C@H]9[C@H](O)[C@@H](O)[C@@H](O[C@H]1[C@H](O)[C@H]2O)O[C@@H]9CO)O[C@@H]8CO)O[C@@H]7CO)O[C@@H]6CO)O[C@@H]5CO)O[C@@H]4CO)O[C@@H]3CO | inactive | –
13 | CCCCCCOC(=O)C(C)C | inactive | –
14 | N#Cc1ccc(CC(=O)c2cccc(C(F)(F)F)c2)cc1 | – | 100 µM (active)
15 | O=C(O)c1cccnc1C(=O)O | inactive | –
16 | C=CC(=O)OCCCC | inactive | –
17 | CCc1ccc(O)cc1 | inactive | –
18 | CC1=NN(c2ccc(S(=O)(=O)O)cc2)C(=O)C1 | inactive | –
19 | CCO/C=C1\N=C(c2ccccc2)OC1=O | inactive | –

Row | Compound | outcome | AC50
20 | C[N+](C)(C)CCCCCC[N+](C)(C)C | inactive | –
21 | Nc1ccc(NCCO)c([N+](=O)[O-])c1 | inactive | –
22 | CCCC(C)=O | inactive | –
23 | CS(C)=O | inactive | –
24 | C=CCOC(=O)CCCCCC | inactive | –
25 | Nc1ccn([C@H]2CS[C@@H](CO)O2)c(=O)n1 | inactive | –
26 | O=P(O)(O)O | inactive | –
27 | CCCOC(=O)c1c(Cl)c(Cl)c(Cl)c(Cl)c1C(=O)OCCC | – | 146 µM (active)
28 | Cc1c(Cl)cccc1[N+](=O)[O-] | inactive | –
29 | CCCCC(CC)COC(C)=O (configuration not stated) | inactive | –
30 | CC(C)(N=C=O)c1cccc(C(C)(C)N=C=O)c1 | inactive | –
31 | CCCN(CCC)S(=O)(=O)c1ccc(C(=O)O)cc1 | inactive | –
32 | CCCCCCOCCOCCO | inactive | –
33 | CCOc1ccc(NC(=O)CC(C)=O)cc1 | inactive | –
34 | CC1(C)O[C@@H]2[C@@H](CO[C@@]3(COS(N)(=O)=O)OC(C)(C)O[C@@H]23)O1 | inactive | –
35 | CC(C)CCCCCCCCCCCCCCC(=O)O | inactive | –
36 | CCOC(=O)C1OC1c1ccccc1 (configuration not stated) | inactive | –
37 | Cc1ccc2c(c1)C(=O)OC2=O | inactive | –
38 | Nc1ccc(Cl)c([N+](=O)[O-])c1 | inactive | –

System: not listed separately
Assay: ATG_NFI_CIS: Attagene CIS-FACTORIAL HepG2 Assay for human Nuclear Factor I (NFI) (AID 2282989)
Details: HepG2 cis-regulatory reporter, NFI response element transcription; actives raise or lower the signal
Outline: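 Transfected HepG2 liver cells, exposed 24 h, supplied total RNA for oligo(dT) reverse transcription and reporter-specific PCR. Labelled, HpaI-cut fragments were sized by capillary electrophoresis; DMSO set the baseline for bidirectional fitting.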

Row | Compound | outcome | AC50
39 | C=Cc1ccc(C)cc1 | inactive | –
40 | CCOc1ccc(NC(=O)CC(C)O)cc1 (configuration not stated) | inactive | –
41 | Cc1ccc(OC(=O)c2ccccc2O)cc1 | inactive | –
42 | COC(=O)c1ccc([N+](=O)[O-])cc1 | inactive | –
43 | C=C(C)CNCC | inactive | –
44 | CCCC(O)C(O)CO (configuration not stated) | inactive | –
45 | C=C(C)C(=O)OCCOCCOCCOCCOC(=O)C(=C)C | inactive | –
46 | CC(=O)Nc1ccc(C(=O)CCl)cc1 | – | 8.18 µM (active)
47 | OC[C@H]1O[C@@H]2O[C@H]3[C@H](O)[C@@H](O)[C@@H](O[C@H]4[C@H](O)[C@@H](O)[C@@H](O[C@H]5[C@H](O)[C@@H](O)[C@@H](O[C@H]6[C@H](O)[C@@H](O)[C@@H](O[C@H]7[C@H](O)[C@@H](O)[C@@H](O[C@H]8[C@H](O)[C@@H](O)[C@@H](O[C@H]9[C@H](O)[C@@H](O)[C@@H](O[C@H]1[C@H](O)[C@H]2O)O[C@@H]9CO)O[C@@H]8CO)O[C@@H]7CO)O[C@@H]6CO)O[C@@H]5CO)O[C@@H]4CO)O[C@@H]3CO | inactive | –
48 | CCCCCCOC(=O)C(C)C | inactive | –
49 | N#Cc1ccc(CC(=O)c2cccc(C(F)(F)F)c2)cc1 | – | 188 µM (active)
50 | O=C(O)c1cccnc1C(=O)O | inactive | –
51 | C=CC(=O)OCCCC | inactive | –
52 | CCc1ccc(O)cc1 | inactive | –
53 | CC1=NN(c2ccc(S(=O)(=O)O)cc2)C(=O)C1 | inactive | –
54 | CCO/C=C1\N=C(c2ccccc2)OC1=O | inactive | –
55 | C[N+](C)(C)CCCCCC[N+](C)(C)C | inactive | –

Row | Compound | outcome | AC50
56 | Nc1ccc(NCCO)c([N+](=O)[O-])c1 | inactive | –
57 | CCCC(C)=O | inactive | –
58 | CS(C)=O | inactive | –
59 | C=CCOC(=O)CCCCCC | inactive | –
60 | Nc1ccn([C@H]2CS[C@@H](CO)O2)c(=O)n1 | inactive | –
61 | CCCOC(=O)c1c(Cl)c(Cl)c(Cl)c(Cl)c1C(=O)OCCC | – | 156 µM (active)
62 | Cc1c(Cl)cccc1[N+](=O)[O-] | inactive | –
63 | CCCCC(CC)COC(C)=O (configuration not stated) | inactive | –
64 | CC(C)(N=C=O)c1cccc(C(C)(C)N=C=O)c1 | inactive | –
65 | CCCN(CCC)S(=O)(=O)c1ccc(C(=O)O)cc1 | inactive | –
66 | CCCCCCOCCOCCO | inactive | –
67 | CCOc1ccc(NC(=O)CC(C)=O)cc1 | inactive | –
68 | CC1(C)O[C@@H]2[C@@H](CO[C@@]3(COS(N)(=O)=O)OC(C)(C)O[C@@H]23)O1 | inactive | –
69 | CC(C)CCCCCCCCCCCCCCC(=O)O | inactive | –
70 | CCOC(=O)C1OC1c1ccccc1 (configuration not stated) | inactive | –
71 | Cc1ccc2c(c1)C(=O)OC2=O | inactive | –
72 | Nc1ccc(Cl)c([N+](=O)[O-])c1 | inactive | –
